Screening results as filed in PubChem BioAssay.
Hits are enriched below; roughly 2.9% of the tested compounds scored in any of these assays.
MEKK2 WT-MEK5 – raises or lowers MEK5 binding to wildtype human MEKK2 PB1 domain; AID 1531; Q9Y2U5; hit rate 1.1% among 290,000; binding response (% of control), % at 10 µM; bead flow cytometry, Alexa488-MEK5 binding to MEKK2 WT; actives lie on both sides; in the data active = binding response below about 67% or above about 130%
MEKK2 mut-MEK5 – signal of MEK5 binding to mutant human MEKK2 PB1 domain | AID 1530 | hit rate 0.35% among 290,000 | bead flow cytometry, Alexa488-MEK5 binding to MEKK2 mutant | percent response, % at 10 µM; in the data active = percent response above about 24%, passing the limit was not always enough
MEKK3 PB1 HTS – MEKK3-MEK5 PB1 interaction, increase or decrease. hit rate 1.4% among 290,000. binding response (% of control), % at 10 µM. AID 1529. bead-based flow cytometry, Alexa488-MEK5 binding to MEKK3; actives lie on both sides; 0 = blocked by unlabeled MEK5, 100 = vehicle. Q99759;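 active = binding response more than 3 SD above or below the average of its plate-row segment, actives on both sides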;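 also: Alexa488 bead fluorescence after subtracting the streptavidin-only scavenger bead signal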
Beta2AR agonist – human beta-2 adrenergic receptor agonism by FAP; Am2.2-beta2AR cells, FAP receptor internalization, flow cytometry; response, % (concentration not given with the values); hit rate 0.43% among 340,000;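 active = response above a set limit, near 3 SD of response in nonfluorescent compounds, cut at about 42% in these data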
Target sequence (P07550 whole entry, looked up): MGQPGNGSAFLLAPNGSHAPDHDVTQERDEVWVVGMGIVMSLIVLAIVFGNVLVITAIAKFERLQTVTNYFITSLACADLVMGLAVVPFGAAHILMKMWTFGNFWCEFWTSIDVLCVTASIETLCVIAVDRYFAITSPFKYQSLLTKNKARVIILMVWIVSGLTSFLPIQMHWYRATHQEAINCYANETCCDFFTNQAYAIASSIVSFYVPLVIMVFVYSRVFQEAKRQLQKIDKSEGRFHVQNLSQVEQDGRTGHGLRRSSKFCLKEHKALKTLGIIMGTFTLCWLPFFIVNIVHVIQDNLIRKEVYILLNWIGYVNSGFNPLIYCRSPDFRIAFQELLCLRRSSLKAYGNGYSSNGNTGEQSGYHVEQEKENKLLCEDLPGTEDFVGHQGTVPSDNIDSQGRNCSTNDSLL
GRK2 aptamer HTS – human GRK2 inhibition via aptamer displacement; P25098; bead flow cytometry, FAM-aptamer displacement from GRK2; inhibition of aptamer binding, % at 10 µM; hit rate 0.59% among 330,000; AID 488847;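 active = inhibition of aptamer binding above 40%, roughly 3 SD of noise, on plates passing a quality check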;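 also: median bead fluorescence of bound FAM aptamer so fluorescent compounds give negative values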
GRK2 CP1 – confirmation of human GRK2 inhibitors displacing RNA aptamer | hit rate 4% among 2,000 | bead-bound GRK2, FAM-aptamer displacement, flow cytometry | shares compounds with GRK2 aptamer HTS | aptamer displacement, % at 10 µM | AID 504451;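 active = aptamer displacement above 40%, near three times the noise of non-fluorescent compounds, on plates passing quality checks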;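 also: negative values mostly reflect intrinsic compound fluorescence rather than true enhancement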
Aptamer quench SP – counter-screen for GRK2 aptamer inhibitors: fluorescent aptamer quenchers; shares compounds with GRK2 aptamer HTS; Carboxyfluorescein RNA aptamer on beads, flow cytometry quenching; active compounds read low; fluorescence response (% of DMSO), % at 10 µM; 2,000 tested, under 10 active;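 active = compounds that quench the bead-bound fluorescent RNA probe, cutting fluorescence to under half of the solvent control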;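 also: counterscreen run without GRK2 so only probe quenching by compound is measured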
GRK2 confirm 2 – human GRK2 inhibition confirmation, cherry pick 2; shares compounds with GRK2 aptamer HTS; bead-bound GRK2, FAM-aptamer displacement, flow cytometry; inhibition of aptamer binding, % at 10 µM; 360 tested, under 10 active;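 active = inhibition of aptamer binding above 40%, about triple the noise seen with nonglowing compounds, on plates passing quality control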;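 also: negative values mostly come from compounds that fluoresce themselves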
FAM quench CP2 – quenches fluorescent RNA aptamer, GRK2 hit artifact; shares compounds with GRK2 aptamer HTS; carboxyfluorescein RNA aptamer beads, flow cytometry quenching; active compounds read low; fluorescence response vs DMSO, % at 10 µM; 360 tested, under 10 active; AID 588494;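 active = response vs DMSO under 50%, meaning signal dropped by over half, treated as fluorescence quencher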;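 also: labelled aptamer on streptavidin beads without GRK2 as a quench counter-screen; 100% = bead fluorescence of DMSO wells and lower means quenching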
Starred values were filed as active, the others as inactive; ? = inconclusive; · = no result shown.

SMILES	MEKK2 WT-MEK5	MEKK2 mut-MEK5	MEKK3 PB1 HTS	Beta2AR agonist	GRK2 aptamer HTS	GRK2 CP1	Aptamer quench SP	others
Cc1cc(NC(=O)C(C)Oc2ccccc2)no1 (configuration not stated)	105	2	102	1	0	·	·
Cc1ccc(CNC(=O)CCS(=O)(=O)c2ccc3c(c2)NC(=O)C(C)S3)cc1 (configuration not stated)	105	7	104	14	8	·	·	GRK2 confirm 2=9;FAM quench CP2=102
COc1ccccc1N1CCN(Cc2nc3ccccc3c(=O)n2CC(C)=O)CC1	97	2	99	5	0	·	·	GRK2 confirm 2=16;FAM quench CP2=?
COC(=O)C(Cc1c[nH]c2ccccc12)NC(=O)c1cccs1 (configuration not stated)	89	-15	92	12	2	·	·
Cc1ccc2nc(-c3ccccn3)c(Nc3ccccc3C)n2c1	105	6	97	9	84*	0	99
CCN(CC)CCN(C(=O)CN1C(=O)c2ccccc2C1=O)c1nc2cc3c(cc2s1)OCO3	122	14	105	-7	0	·	·
NS(=O)(=O)c1ccc(CNC(=O)c2ccc3ccccc3n2)cc1	103	5	105	2	0	·	·
Cc1ccc(N2C(=O)[C@@H]3C(c4ccc(F)cc4)=NO[C@@H]3C2=O)cc1	101	2	99	-6	4	·	·	GRK2 confirm 2=1;FAM quench CP2=102
CCCCCc1cccnc1	91	-6	93	-6	64*	-1	96
O=C1C2CCCN2C(=O)N1CCCCN1CCN(c2cccc(Cl)c2)CC1 (configuration not stated)	101	1	104	-7	100*	·	·	GRK2 confirm 2=3;FAM quench CP2=99
Cc1nc2ccccc2c(=O)n1NC(=O)c1cccc([N+](=O)[O-])c1	104	7	104	-3	98*	-10	96
O=C(NN1C(=O)/C(=C/C=C/c2ccco2)SC1=S)c1ccccc1O	98	9	116	-3	39	3	98
COc1ccc(N(C(=O)CCl)C(C(=O)NC2CCCCC2)c2cccnc2)cc1 (configuration not stated)	97	-1	98	18	0	·	·
CCc1c(C(=O)NC2CCCC2)csc1C	106	6	103	9	97*	-4	95
O=c1cc(-c2ccccc2)oc2ccc(Cl)cc12	·	·	·	-7	·	·	·
CC(NC(=O)COc1ccc(Oc2ccccc2)cc1)C(=O)O (configuration not stated)	101	2	105	-6	52*	-3	108
c1ccc2cc(OCCOCCOc3ccc4ccccc4c3)ccc2c1	107	3	106	0	55*	-4	101
COc1ccc(C(=O)NNC(=O)C(=O)NC2CCCCC2)cc1	106	10	108	-2	1	·	·
Cc1nn(Cc2c(F)c(F)c(F)c(F)c2F)c(C)c1NC(=O)c1nn(C)c(C)c1Br	106	8	102	5	2	·	·
O=C(C1CCN(c2ccc(N3CCOCC3)nn2)CC1)N1CCc2ccccc2C1	91	1	94	-7	0	3	97
Cc1cc(=O)[nH]c2sc(C(=O)N3c4ccccc4CC3C)c(N)c12 (configuration not stated)	·	·	·	6	0	·	·
O=c1nc(Nc2ccccc2)sc2ccc([N+](=O)[O-])cc12	117	11	104	6	0	·	·
CSCC[C@H](NC(=O)Cc1c(C)c2c(cc(C)c3c(C)coc32)oc1=O)C(=O)O	104	7	103	2	97*	-5	95
O=C(c1cc2c(s1)CCCC2)N1CCN(CCO)CC1	·	·	·	-11	0	·	·
